In the supplement of paper PMC13380429:

Tested on: Vero E6 infected with SARS-CoV-2
Test: inhibition of SARS-CoV-2 cytopathic effect; higher = more antiviral protection, active = above 15
Details: 48 h

Measured: inhibition of SARS-CoV-2 cytopathic effect

CCCCCCCCCCC(=O)O[C@H]1CC[C@H]2[C@@H]3CCC4=CC(=O)CC[C@]4(C)[C@H]3CC[C@]12C [Testosterone (undecanoate)]
inactive: 1 nM 1.81% | 8.33 nM 0.82% | 100 nM 0.37% | 833.33 nM 0.31% | 10000 nM 0.21%

O=C(O[C@H]1[C@H](OC(=O)c2cccnc2)[C@@H](OC(=O)c2cccnc2)[C@H](OC(=O)c2cccnc2)[C@@H](OC(=O)c2cccnc2)[C@H]1OC(=O)c1cccnc1)c1cccnc1 [inositol-hexanicotinate]
inactive: 1 nM 2.01% | 8.33 nM 3.15% | 100 nM 2.82% | 833.33 nM 0.04% | 10000 nM 0.85%

Cl/C=C\C[N+]12CN3CN(CN(C3)C1)C2 [1-((Z)-3-chloroallyl)-1,3,5,7-tetraazaadamantan-1-ium]
inactive: 1 nM 0% | 8.33 nM 0.47% | 100 nM -0.23% | 833.33 nM 2.67% | 10000 nM 5.36%

C[C@H]1C[C@H]2[C@@H]3CCC4=CC(=O)C=C[C@]4(C)[C@H]3C(=O)C[C@]2(C)[C@@]1(O)C(=O)CO [Betapar (Meprednisone)]
inactive: 1 nM 0.88% | 8.33 nM 0.92% | 100 nM 2.1% | 833.33 nM 0.12% | 10000 nM 4.2%

O=C(O)CCc1ccc(NCc2cccc(Oc3ccccc3)c2)cc1
inactive: 1 nM 1.33% | 8.33 nM -1.1% | 100 nM -1.51% | 833.33 nM -0.16% | 10000 nM -0.27%

Cc1nc(C)c(Cl)c(O)c1Cl [clopidol]
inactive: 1 nM -2.81% | 8.33 nM -1.24% | 100 nM 1.07% | 833.33 nM 0.96% | 10000 nM 1.78%
